Here are results for four molecules from PubChem BioAssay (EPA / NIEHS).

Holding throughout (settings): mRNA level, 48 h; actives raise or lower the signal
Read-out in assay [1]: Cytochrome P450 7A1 (Homo sapiens) (UniProt P22680)
The assay is described as follows: LTEA_HepaRG_CYP7A1: Life Technologies and Expression Analysis (LTEA) Assay for Cytochrome P450 7A1 (CYP7A1) using HepaRG (AID 2283496). Summed up:
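HepaRG cells plated 48 h, then switched to serum-free induction medium and exposed in duplicate for 48 h to 8-point half-log series from 100 uM in 0.5% DMSO. CYP7A1 mRNA by qRT-PCR (TaqMan), normalized to ACTB/GAPDH/POLR2A; bidirectional fit versus DMSO.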

Read-out in assay [2]: Glutathione S-Transferase (GSTA2), GSTA2 (gene 2939)
Put plainly: LTEA_HepaRG_GSTA2: Life Technologies and Expression Analysis (LTEA) Assay for Glutathione S-Transferase (GSTA2) using HepaRG (AID 2283497). Summed up:
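Human HepaRG cells, plated 48 h, then exposed in serum-free induction medium for 48 h to eight half-log concentrations up to 100 uM in 0.5% DMSO, duplicate. GSTA2 mRNA by qRT-PCR, normalized to ACTB/GAPDH/POLR2A; bidirectional fit versus DMSO.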

Read-out in assay [3]: growth arrest and DNA damage 45 (GADD45G), GADD45G (gene 10912)
Put plainly: LTEA_HepaRG_GADD45G: Life Technologies and Expression Analysis (LTEA) Assay for growth arrest and DNA damage 45 (GADD45G) using HepaRG (AID 2283499). Summed up: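 Differentiated human HepaRG cells in serum-free induction medium were exposed for 48 h to 8 half-log concentrations up to 100 uM in 0.5% DMSO, in duplicate. GADD45G mRNA was measured by TaqMan qRT-PCR, normalised to ACTB, GAPDH and POLR2A, and fitted bidirectionally against DMSO.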

Read-out in assay [4]: Glutamate-cysteine ligase regulatory (GCLM), GCLM (gene 2730)
Put plainly: LTEA_HepaRG_GCLM: Life Technologies and Expression Analysis (LTEA) Assay for Glutamate-cysteine ligase regulatory (GCLM) using HepaRG (AID 2283500). Summed up:
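Differentiated HepaRG cells exposed 48 h in serum-free induction medium to eight half-log concentrations up to 100 uM (0.5% DMSO). GCLM mRNA by TaqMan qRT-PCR, normalized to ACTB, GAPDH and POLR2A; bidirectional fit versus DMSO.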

Read-out in assay [5]: Glutathione S-transferase M3 (GSTM3), GSTM3 (gene 2947)
Put plainly: LTEA_HepaRG_GSTM3: Life Technologies and Expression Analysis (LTEA) Assay for Glutathione S-transferase M3 (GSTM3) using HepaRG (AID 2283501). Summed up: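 Differentiated HepaRG cells in serum-free induction medium were exposed in duplicate for 48 h to 8 half-log concentrations up to 100 uM in 0.5% DMSO. GSTM3 mRNA was measured by TaqMan qRT-PCR, normalized to ACTB/GAPDH/POLR2A, and fitted bidirectionally versus DMSO.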

Read-out in assay [6]: Heat shock 70 kDa protein 1 (HSPA1A), gene 3303
The assay is described as follows: LTEA_HepaRG_HSPA1A: Life Technologies and Expression Analysis (LTEA) Assay for Heat shock 70 kDa protein 1 (HSPA1A) using HepaRG (AID 2283502). Summed up:
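Human HepaRG cells in serum-free induction medium were exposed in duplicate for 48 h to 8 half-log concentrations, highest 100 uM, in 0.5% DMSO. HSPA1A mRNA read by TaqMan qRT-PCR, normalized to ACTB, GAPDH, POLR2A, fitted bidirectionally against DMSO.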

Read-out in assay [7]: Hypoxia-inducible factor 1-alpha (Homo sapiens) (UniProt Q16665)
The assay is described as follows: LTEA_HepaRG_HIF1A: Life Technologies and Expression Analysis (LTEA) Assay for Hypoxia-inducible factor 1 (HIF1A) Trancription factor using HepaRG (AID 2283503). Summed up: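 Differentiated HepaRG cells in serum-free induction medium exposed 48 h, in duplicate, to 8-point half-log series from 100 uM in 0.5% DMSO. HIF1A mRNA measured by TaqMan qRT-PCR, normalized to ACTB/GAPDH/POLR2A, fitted bidirectionally versus DMSO.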

Read-out in assay [8]: 3-Hydroxy-3-Methylglutaryl-CoA Synthase 2 (HMGCS2), HMGCS2 (gene 3158)
Put plainly: LTEA_HepaRG_HMGCS2: Life Technologies and Expression Analysis (LTEA) Assay for 3-Hydroxy-3-Methylglutaryl-CoA Synthase 2 (HMGCS2) using HepaRG (AID 2283504). Summed up:
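Differentiated human HepaRG cells were exposed in duplicate for 48 h in serum-free induction medium to eight concentrations (top 100 uM, half-log steps, 0.5% DMSO). HMGCS2 mRNA was quantified by TaqMan qRT-PCR, normalised to ACTB, GAPDH and POLR2A, then fitted bidirectionally against DMSO.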

Read-out in another assay: HGF (gene 3082)
Put plainly: LTEA_HepaRG_HGF: Life Technologies and Expression Analysis (LTEA) Assay for Hepatocyte Growth Facto (HGF) using HepaRG (AID 2283505). Summed up: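 Differentiated human HepaRG cells in serum-free induction medium were exposed in duplicate for 48 h to eight concentrations (top 100 uM, half-log steps, 0.5% DMSO). HGF mRNA was quantified by qRT-PCR, normalized to ACTB, GAPDH and POLR2A.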

Read-out in assay [9]: Insulin Like Growth Factor 1 (IGF1), IGF1 (gene 3479)
Put plainly: LTEA_HepaRG_IGF1: Life Technologies and Expression Analysis (LTEA) Assay for Insulin Like Growth Factor 1 (IGF1) using HepaRG (AID 2283506). Summed up:
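Differentiated HepaRG cells in serum-free induction medium, exposed 48 h in duplicate to 8 half-log concentrations up to 100 uM in 0.5% DMSO. IGF1 mRNA by Fluidigm qRT-PCR, normalised to ACTB, GAPDH and POLR2A.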

Read-out in assay [10]: Intercellular Adhesion Molecule 1 (ICAM1), ICAM1 (gene 3383)
Put plainly: LTEA_HepaRG_ICAM1: Life Technologies and Expression Analysis (LTEA) Assay for Intercellular Adhesion Molecule 1 (ICAM1) using HepaRG (AID 2283507). Summed up:
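Differentiated HepaRG cells in serum-free induction medium were exposed in duplicate for 48 h to eight half-log concentrations up to 100 uM in 0.5% DMSO. Transcript levels were measured by qRT-PCR normalized to ACTB, GAPDH and POLR2A; bidirectional fits relative to DMSO.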

Read-out in assay [11]: Insulin-like growth factor-binding protein 1 (IGFBP1), IGFBP1 (gene 3484)
The assay is described as follows: LTEA_HepaRG_IGFBP1: Life Technologies and Expression Analysis (LTEA) Assay for Insulin-like growth factor-binding protein 1 (IGFBP1) using HepaRG (AID 2283508). Summed up:
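Differentiated human HepaRG cells in serum-free induction medium were exposed in duplicate for 48 h to eight concentrations, top 100 uM with half-log dilutions, in 0.5% DMSO. Transcript levels came from qRT-PCR normalised to ACTB, GAPDH and POLR2A, fitted bidirectionally against DMSO.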

Read-out in assay [12]: Interleukin 6 (IL6), IL6 (gene 3569)
Put plainly: LTEA_HepaRG_IL6: Life Technologies and Expression Analysis (LTEA) Assay for Interleukin 6 (IL6) using HepaRG (AID 2283509). Summed up:
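Differentiated human HepaRG cells, plated 48 h then switched to serum-free induction medium, were exposed in duplicate for 48 h to eight half-log concentrations up to 100 uM in 0.5% DMSO. IL6 mRNA measured by qRT-PCR, normalized to ACTB/GAPDH/POLR2A.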

Read-out in assay [13]: Interleukin 6 Receptor (IL6R), IL6R (gene 3570)
The assay is described as follows: LTEA_HepaRG_IL6R: Life Technologies and Expression Analysis (LTEA) Assay for Interleukin 6 Receptor (IL6R) using HepaRG (AID 2283510).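 As to AC50: TaqMan qRT-PCR signal normalized to ACTB GAPDH and POLR2A housekeeping genes.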 Summed up: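 Differentiated HepaRG cells, plated 48 h, then exposed in duplicate for 48 h in serum-free induction medium to 8 half-log concentrations (top 100 uM, 0.5% DMSO). IL6R mRNA measured by TaqMan qRT-PCR, normalized to ACTB/GAPDH/POLR2A; bidirectional fit vs DMSO.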

Read-out in assay [14]: Potassium channel subfamily K member 1 (KCNK1), KCNK1 (gene 3775)
Put plainly: LTEA_HepaRG_KCNK1: Life Technologies and Expression Analysis (LTEA) Assay for Potassium channel subfamily K member 1 (KCNK1) using HepaRG (AID 2283511). Summed up: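 Differentiated human HepaRG cells in serum-free induction medium were exposed in duplicate for 48 h to 8 half-log concentrations up to 100 uM in 0.5% DMSO. KCNK1 mRNA was measured by TaqMan qRT-PCR, normalized to ACTB, GAPDH and POLR2A, and fitted bidirectionally versus DMSO.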

Read-out in assay [15]: Keratin 19 (KRT19), KRT19 (gene 3880)
Put plainly: LTEA_HepaRG_KRT19: Life Technologies and Expression Analysis (LTEA) Assay for Keratin 19 (KRT19) using HepaRG (AID 2283512). Summed up:
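Differentiated human HepaRG cells, plated 48 h, were exposed in duplicate for 48 h in serum-free induction medium to eight half-log concentrations up to 100 uM in 0.5% DMSO. KRT19 mRNA was quantified by qRT-PCR, normalized to ACTB, GAPDH and POLR2A, and fitted bidirectionally versus DMSO.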

Read-out in assay [16]: JUN Transcription Factor, JUN (gene 3725)
The assay is described as follows: LTEA_HepaRG_JUN: Life Technologies and Expression Analysis (LTEA) Assay for JUN Transcription Factor using HepaRG (AID 2283513). Summed up: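 HepaRG cells, 48 h post-plating, exposed 48 h in serum-free induction medium to 8-point half-log series (top 100 uM, 0.5% DMSO), duplicate; mRNA by qRT-PCR (TaqMan, Fluidigm), normalized to ACTB/GAPDH/POLR2A; bidirectional fit vs DMSO.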

Read-out in assay [17]: Lipoprotein lipase (LPL), LPL (gene 4023)
Put plainly: LTEA_HepaRG_LPL: Life Technologies and Expression Analysis (LTEA) Assay for Lipoprotein lipase (LPL) using HepaRG (AID 2283515). Summed up:
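Differentiated human HepaRG cells in serum-free induction medium were exposed in duplicate for 48 h to eight half-log concentrations (top 100 uM) in 0.5% DMSO. LPL mRNA was quantified by TaqMan qRT-PCR, normalized to ACTB, GAPDH and POLR2A.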

Read-out in assay [18]: Lipase C (LIPC), LIPC (gene 3990)
The assay is described as follows: LTEA_HepaRG_LIPC: Life Technologies and Expression Analysis (LTEA) Assay for Lipase C (LIPC) using HepaRG (AID 2283514). Summed up: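 Differentiated human HepaRG cells in serum-free induction medium were exposed in duplicate for 48 h to eight concentrations (top 100 uM, half-log steps, 0.5% DMSO). LIPC mRNA was quantified by TaqMan qRT-PCR, normalized to ACTB, GAPDH and POLR2A, with bidirectional fitting versus DMSO.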

SMILES strings stand for the structures. Calls of active or inactive are those of the source. The calls were made as follows: active = hit-call score of the fitted dose curve at least 0.9, where 1 is the maximum; inactive = score below 0.9.

Chain of Hypoxia-inducible factor 1-alpha (Homo sapiens) (Q16665 whole entry, looked up): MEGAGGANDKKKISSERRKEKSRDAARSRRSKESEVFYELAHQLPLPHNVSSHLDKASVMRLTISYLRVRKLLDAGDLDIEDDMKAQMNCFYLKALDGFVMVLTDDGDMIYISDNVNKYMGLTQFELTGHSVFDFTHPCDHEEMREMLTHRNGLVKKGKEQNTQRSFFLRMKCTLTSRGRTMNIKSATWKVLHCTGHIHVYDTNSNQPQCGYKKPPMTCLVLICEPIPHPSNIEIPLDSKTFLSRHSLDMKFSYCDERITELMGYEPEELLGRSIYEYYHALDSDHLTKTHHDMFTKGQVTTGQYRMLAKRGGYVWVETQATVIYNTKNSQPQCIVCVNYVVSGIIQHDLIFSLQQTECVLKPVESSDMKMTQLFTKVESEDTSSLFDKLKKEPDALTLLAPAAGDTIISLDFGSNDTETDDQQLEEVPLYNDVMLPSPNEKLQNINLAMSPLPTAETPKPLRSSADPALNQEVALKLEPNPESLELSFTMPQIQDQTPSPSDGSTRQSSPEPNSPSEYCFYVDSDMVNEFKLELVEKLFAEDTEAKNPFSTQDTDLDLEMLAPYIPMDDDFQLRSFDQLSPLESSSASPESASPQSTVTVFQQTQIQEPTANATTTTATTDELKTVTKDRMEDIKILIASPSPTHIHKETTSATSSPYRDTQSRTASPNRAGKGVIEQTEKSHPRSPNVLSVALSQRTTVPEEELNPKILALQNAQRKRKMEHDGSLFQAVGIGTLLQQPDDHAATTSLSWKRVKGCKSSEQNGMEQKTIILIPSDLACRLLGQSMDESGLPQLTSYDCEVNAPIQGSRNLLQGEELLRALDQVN

Regarding `CCc1cnc(C2=NC(C)(C(C)C)C(=O)N2)c(C(=O)O)c1` (stereo not drawn), the outcome in [1], in assay [2], in [3], in assay [4], in [5] and in assay [6] was inactive. For the same molecule, the molecule was called inactive (in assay [7]; in [8]; with HGF (gene 3082); in assay [9]; in [10]; in assay [11]). Further, the result in [12], in [13], in assay [14], in [15], in assay [16] and in [17] was inactive.
As for `CCOP(=S)(OCC)Oc1ccc2c(C)c(Cl)c(=O)oc2c1`, the AC50 in [1] was 15.5 µM (active); in assay [2], 82 µM (active); in assay [3] it was 50 µM (active); in [8], 51.8 µM (active); in assay [9], 33.8 µM (active); in assay [11] it was 21.5 µM (active). For the same molecule, the results for the half-maximal activity concentration (AC50) in assay [15] and in assay [18] were 29.4 µM (active) and 74.7 µM (active), respectively. Moreover, the call (in [4]; in assay [6]; in assay [7]; with HGF (gene 3082); in assay [10]; in [12]) was inactive. Also, the outcome in assay [13], in [14], in assay [16] and in [17] was inactive.
On to `CCOP(=S)(OCC)Oc1ccc([N+](=O)[O-])cc1`, for which the AC50 is 1.78 µM (active) in [1] and 1.48 µM (active) in assay [13]. Further, the call in assay [2], in assay [3], in assay [4], in assay [5], in assay [6] and in [7] was inactive. Besides, the call (in [8]; with HGF (gene 3082); in assay [9]; in assay [10]; in [11]; in assay [12]) was inactive. Besides, the outcome in [15] and in assay [16] was inactive.
As for `CN(C)[C@@H]1C(=O)C(C(N)=O)=C(O)[C@@]2(O)C(=O)C3=C(O)c4c(O)cccc4[C@@](C)(O)[C@H]3[C@H](O)[C@@H]12`, the result in assay [1], in assay [2], in assay [3], in assay [4], in assay [6] and in assay [8] was inactive. Further, the call (with HGF (gene 3082); in assay [9]; in assay [10]; in [11]; in assay [12]; in [13]) was inactive. Besides, the result in assay [14], in [15], in assay [16] and in assay [17] was inactive.

One may read the AC50 as the midpoint of the concentration-response curve, whichever way the signal moves.
